In the library only some 4.4% were active in any assay of this set; here they are far more common.
p53ts 32C kill: kills p53ts cells at the permissive temperature; H1299-p53A138V at 32C, ATP luminescence viability, 24 h; Potency, µM (doses to about 46.1 µM), inactives show top-dose activity change, negative = cytotoxicity, most hits filed as cytotoxic; hit rate 0.93% among 130,000; AID 924;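 note: 0% = DMSO and -100% = full killing by reference compound; nearly all actives have a fitted effect of over 55% in size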
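Viability by ATPlite luminescence after 24 h compound treatment (up to 46 uM) at the permissive 32C. Cells are H1299 carrying p53 A138V. Scale runs from DMSO basal to 100 uM tamoxifen as full kill; AC50 from Hill fits.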
ALOX12 inhib: blocks human 12-lipoxygenase activity; purified 12-hLO, xylenol orange hydroperoxide absorbance; Potency, µM (doses to about 57.1 µM), without a hit: at the highest dose activity change, negative = inhibition, most hits filed as inhibitors; hit rate 0.12% among 150,000; note: nearly all actives have a fitted effect of over 55% in size
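150 nM 12hLO, 25 mM Hepes pH 7.0 + 0.01% Triton X-100; cpd preinc 15 min RT; 40 uM arachidonic acid, 30 min RT; Fe-XO 30 min; A573/A405 ratio as read-out.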
HPGD block: HPGD (human) dehydrogenase inhibition | P15428 | hit rate 4.3% among 150,000 | purified HPGD, NADH fluorescence kinetic, PGE2 substrate | Potency, µM, for the others: at the top dose activity change, negative = inhibition, most hits filed as inhibitors | AID 894; active = well fitted inhibition curve with a large enough effect, not every such curve was filed as active; inconclusive = small, poorly fitted or top-dose-only effect, or another doubt; inactive = no such curve, though single readings can be large or run the other way
Target sequence (P15428 whole entry, looked up): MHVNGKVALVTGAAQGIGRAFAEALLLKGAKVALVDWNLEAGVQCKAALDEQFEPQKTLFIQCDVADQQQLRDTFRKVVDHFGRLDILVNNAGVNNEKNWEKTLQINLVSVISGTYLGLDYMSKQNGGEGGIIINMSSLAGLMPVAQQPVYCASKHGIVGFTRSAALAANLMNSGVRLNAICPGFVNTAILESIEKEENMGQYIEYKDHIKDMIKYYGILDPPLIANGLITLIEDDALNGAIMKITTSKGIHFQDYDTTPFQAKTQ
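NADH formation kinetics: reaction with 30 uM PGE2 and 1 mM NAD+ (final), 20 nM enzyme, Tris-HCl pH 8 with Tween 20, after 15 min compound preincubation at room temperature. Fluorescence change, last versus first of five reads.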
p53ts 39C kill: kills p53ts cells at the nonpermissive temperature; hit rate 1.5% among 130,000; H1299-p53A138V viability at 39C, ATP luminescence, 24 h; Potency, µM (doses to about 46.1 µM), inactives show at the top dose activity change, negative = cell killing, usual class: cytotoxic; note: nearly all actives have a fitted effect of over 55% in size
Starred values were filed as active, the others as inactive; ? = inconclusive; . = no result given; ! = not confirmed by another sample; [ ] = another dose, or the depositor's remark. Unless noted, calls come from the whole dose curve; as a rule, active = well fitted curve in the direction sought with a large enough effect; inconclusive = small, poorly fitted or top-dose-only effect, or another doubt; inactive = no such curve, though single readings can be large; an effect the other way counts as inactive or inconclusive. Unless noted, % is set by controls: 0 for no effect and ±100 for the full control effect; potency is the fitted concentration of half-maximal effect.

SMILES	p53ts 32C kill	ALOX12 inhib	HPGD block	p53ts 39C kill
COc1ccc(NC(=O)Cn2c(=O)ccc3cc(S(=O)(=O)N4CCCC4)ccc32)cc1Cl	17%	.	.	17%
CC(C)(C)c1ccc(S(=O)(=O)c2cnc(SCC(=O)Nc3ccc4c(c3)OCCO4)[nH]c2=O)cc1	9%	.	.	-16%
Cc1cc(N(C)C)c(C#N)c(NCc2ccccc2)n1	-4%	-4%	-25%	-3%
COc1ccc(C(=O)Nc2cc(-c3cccc(C)c3)nn2-c2ccccc2)cc1	-4%	.	.	-17%
COc1ccc(C(=O)N=c2nc3ccccn3s2)cc1	0.79µM*	0%	-6%	0.32µM*
Cc1noc(/C=C/c2ccc(-c3ccccc3Cl)o2)c1[N+](=O)[O-]	.	-5%	-10%	.
CCOC(=O)c1c(NC(=O)CSc2nnc(Cc3ccccc3)o2)sc(C(C)=O)c1C	.	-8%	-18%	.
COc1cc(OC)c(NC(=O)Nc2ccccc2OCc2cc(=O)n3cc(C)ccc3n2)cc1Cl	-3%	.	.	-21%
COC(=O)c1cc(NC(=O)CSc2nc(C)cc(=O)[nH]2)cc(C(=O)OC)c1	-4%	-8%	14µM*	-2%
Cc1ccc(/C=C2\SC(N3CCN(C(c4ccccc4)c4ccccc4)CC3)=NC2=O)o1	.	-12%	3.5µM*	.
Nc1nc2ccc(N3CCOCC3)cc2s1	4µM*	1%	-1%	4µM*
Cc1cc(C)nc(Nc2ccc(N3CCOCC3)cc2)n1	13µM*	-1%	-9%	?
Cc1onc(-c2c(Cl)cccc2Cl)c1C(=O)NCCc1ccc(S(N)(=O)=O)cc1	.	5%	32µM*	.
Cc1oc2ncn(CC(C)C)c(=O)c2c1C(=O)N(CCN(C)C)Cc1ccccc1	-10%	.	.	-9%
CCOc1ccc(C(=O)Nc2cc(C)on2)cc1	2.5µM*	-5%	-3%	3.2µM*
Cc1ccc(-c2cc(C(=O)N3CCN(c4ccccc4)CC3)c3ccccc3n2)cc1C	13µM*	.	.	10µM*
CCCCNC(=O)c1ccc(CNc2c(N3CCC(C(=O)OCC)CC3)c(=O)c2=O)cc1	-6%	-4%	3.5µM*	27%
CC(=O)Nc1ccc(NS(=O)(=O)c2ccc(Cl)s2)cc1	3%	.	.	20%
Cc1ccc(-n2c([C@@H]3C[C@H]3c3ccccc3)n[nH]c2=S)cc1	.	-5%	?	.
COc1cc(-c2c(C#N)c(N)nc(SCc3ccncc3)c2C#N)cc(OC)c1OC	9%	-3%	13µM*	-4%
O=c1[nH]c(C2CCCN(S(=O)(=O)c3ccccc3)C2)nc2c1nnn2Cc1ccccc1 (stereo not drawn)	2%	-9%	14µM*	-1%
Cc1cccc(Cn2ncc(Cl)c(Cl)c2=O)c1	.	-10%	-11%	.
COc1ccc2cc(C(=O)NCc3ccc4c(c3)CCN4C(=O)c3ccccc3)[nH]c2c1	10%	.	.	-30%
COC(=O)CC[C@@H](C)C1CC[C@H]2[C@H]3CC[C@H]4C[C@@H]5CCC4(C)[C@@]3(O5)[C@@H](Br)[C@@H](Br)[C@@]12C (stereo partly drawn)	.	.	-4%	.
C=C(C)COc1ccc(-c2[nH]ncc2Oc2ccccc2OCC)c(O)c1	?	?	18µM*	?
SMILES	p53ts 32C kill	ALOX12 inhib	HPGD block	p53ts 39C kill
Cc1ccc(C)c(Cn2nnc3c(=O)[nH]c(C4CCCN(C(=O)C5CCC5)C4)nc32)c1 (stereo not drawn)	-3%	-8%	4.5µM*	-12%
Cc1ccc(-n2c(C3CC3c3ccc(Cl)cc3)n[nH]c2=S)cc1 (stereo not drawn)	.	?	8.9µM*	.
O=C(CSc1nc2ccccc2nc1SCC(=O)N1CCCCC1)N1CCCCC1	9%	-10%	2.5µM*	17%
Cc1occc1C(=O)Nc1ccc2c(c1)CCC2	?	1%	-18%	?
C=CCn1c(-c2ccc(N)cc2)nc2ccccc21	.	-1%	?	.
O=C(c1ccc(Nc2cccc(C(F)(F)F)c2)nc1)N1CCCC1	-14%	-1%	?	-14%
CC1CN(C(=O)c2cc(F)c(F)cc2Cl)CC(C)O1 (stereo not drawn)	-5%	.	.	4%
Fc1ccc(/C=C2\CCCC3=C2Nc2ncnn2C3c2ccc(F)cc2)cc1 (stereo not drawn)	.	-22%	?	.
c1ccc(N2CCN(c3nc4cc5c(cc4s3)OCO5)CC2)cc1	-6%	3%	?	-4%
Cc1ccc(-n2nc3c(N4CCC(C(=O)NC(C)c5ccccc5)CC4)nnc(C)c3c2C)cc1 (stereo not drawn)	?	.	.	16µM*
N#CC1=C(SCc2ccccc2)NC2=C(C(=O)CCC2)C1c1ccc2c(c1)OCO2 (stereo not drawn)	.	-21%	-29%	.
CC(=O)c1cccc(NS(=O)(=O)c2ccc3[nH]c4c(c3c2)CCCCCC4)c1	4%	.	.	?
CCOC(=O)C1CCCN(C(=O)c2cc3nc(-c4cccc(OC)c4)cc(C(F)(F)F)n3n2)C1 (stereo not drawn)	4%	-22%	16µM*	-6%
Cc1ccc2scc(N3CCCC(C)C3)c(=O)c2c1 (stereo not drawn)	13µM*	.	.	?
O=C(O)c1cc(=O)c2ccc(Cl)cc2[nH]1	7%	-7%	28µM*!	19%
O=C1CCC=C1C(O)c1ccc2c(c1)OCO2 (stereo not drawn)	.	-2%	0%	.
CCOc1ccc(NC(=O)CSc2oc(-c3cccs3)nc2S(=O)(=O)c2ccc(Cl)cc2)cc1	-23%	.	.	13µM*
CCc1ccc(CNC(=O)CN2C(=O)CCn3nc(-c4cn(C)c5ccccc45)cc32)cc1	-4%	.	.	-11%
COC(=O)c1ccc(N2C(=O)CC(SCCN)C2=O)cc1 (stereo not drawn)	-30%	-1%	-6%	-18%
C(=C\c1ccco1)/C=N/n1cnnc1	3%	-12%	32µM*	3%
Cc1c(Cl)cccc1NC(=S)NCc1ccccc1Cl	.	10µM*	22µM*	.
COc1ccc(CCCO[C@@H](Cn2ccnc2)c2ccc(OC)cc2)cc1	?	-10%	-28%	32µM*
CCn1c(=O)n(-c2cccc(Cl)c2)c(=O)c2sc3ccccc3c21	3%	.	.	-4%
CCCOc1ccc(N2C(=O)CC(SCCN)C2=O)cc1 (stereo not drawn)	13µM*	4%	-13%	10µM*
CNC(=S)N/N=C/c1cn(CCOc2ccccc2OC)c2ccccc12	.	?	-15%	.
SMILES	p53ts 32C kill	ALOX12 inhib	HPGD block	p53ts 39C kill
Cc1ccc(C(=O)NCCSCc2ccc(Cl)cc2Cl)cc1[N+](=O)[O-]	.	-6%	?	.
COc1ccccc1OCCCSc1nc(-c2ccc(C(C)(C)C)cc2)nc2cc(=O)[nH]n12	81%	.	.	15%
O=C1N/C(=N/Nc2ccccc2)S/C1=C\c1ccccc1	.	?	10µM*	.
CCCCN(C)CC(O)Cn1cc(/C=C/C(=O)c2ccc(OC)c(OC)c2)c2ccccc21 (stereo not drawn)	20µM*	.	.	16µM*
CCCCOC(=O)Nc1ccc(N(C)C)cc1	.	1%	32µM*	.
Cc1cc(/C=C2/C(=O)NN(c3ccccc3)C2=O)c(C)n1-c1cccc(O)c1	.	-3%	?	13µM*
O=C(Nc1ccc([N+](=O)[O-])cc1Cl)c1cc(Cl)ccc1O	?	4%	-6%	4µM*
Cc1ccc(-c2nnc(SCC(=O)NCC3CCCO3)n2C)cc1 (stereo not drawn)	.	3%	-11%	.
Cc1sc2nc(SCC(=O)NCc3cccs3)[nH]c(=O)c2c1C	5%	0%	25µM*	-1%
O=C(c1nn(-c2ccccc2)c(=O)c2ccccc12)N1CCN(c2ccccn2)CC1	.	2%	-4%	.
S=c1[nH]nc(-c2ccncc2)n1/N=C/c1ccccc1	.	-5%	32µM*	.
